# Results published in the supplement of paper PMC10849652.
# Targets with a hit are over-represented here; the source holds about 7,900 in all. About 0.6% of all pairs of compound and target were hits. Unmarked numbers belong to inactive results.
# Compound: CNCc1ccc(-c2[nH]c3cc(F)cc4c3c2CCNC4=O)cc1 [rucaparib]
# Experiment: log2 fold change, soluble protein after heating vs DMSO (PISA); higher = thermal stabilisation; K562 cells, 10 uM, 30 min; active = over 0.2 and 3.5 SD of the protein, either way, in both replicates (recomputed)
# How it was run: (§1)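 Quantification of soluble protein used TMTpro 16plex LC-MS/MS, with channel sums equalised. Samples were the supernatant after 21,000xg for 90 min of pooled aliquots from K562 cells (2×10^6 cells/mL) treated with 10 μM compound for 30 min, heated for 3 min over 48°C-58°C, and extracted in PBS with 0.5% NP-40 at 4°C. Values, from duplicates, describe thermal stability against control samples on a log2 fold-change scale.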
# UniProt Q9UK97, sequence (Q9UK97 whole entry, looked up): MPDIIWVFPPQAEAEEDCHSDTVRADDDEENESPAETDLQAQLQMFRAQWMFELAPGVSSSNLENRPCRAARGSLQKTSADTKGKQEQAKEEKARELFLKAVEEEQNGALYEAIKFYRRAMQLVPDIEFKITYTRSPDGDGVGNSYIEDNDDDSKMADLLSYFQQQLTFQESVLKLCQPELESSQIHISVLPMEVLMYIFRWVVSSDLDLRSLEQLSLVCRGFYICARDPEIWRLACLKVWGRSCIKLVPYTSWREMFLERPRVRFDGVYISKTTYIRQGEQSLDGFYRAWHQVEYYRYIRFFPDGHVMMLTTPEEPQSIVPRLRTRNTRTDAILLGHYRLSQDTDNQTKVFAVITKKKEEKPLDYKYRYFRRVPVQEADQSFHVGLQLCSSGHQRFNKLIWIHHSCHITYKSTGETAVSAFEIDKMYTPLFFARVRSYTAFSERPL
# UniProt I6L899, sequence (I6L899 whole entry, looked up): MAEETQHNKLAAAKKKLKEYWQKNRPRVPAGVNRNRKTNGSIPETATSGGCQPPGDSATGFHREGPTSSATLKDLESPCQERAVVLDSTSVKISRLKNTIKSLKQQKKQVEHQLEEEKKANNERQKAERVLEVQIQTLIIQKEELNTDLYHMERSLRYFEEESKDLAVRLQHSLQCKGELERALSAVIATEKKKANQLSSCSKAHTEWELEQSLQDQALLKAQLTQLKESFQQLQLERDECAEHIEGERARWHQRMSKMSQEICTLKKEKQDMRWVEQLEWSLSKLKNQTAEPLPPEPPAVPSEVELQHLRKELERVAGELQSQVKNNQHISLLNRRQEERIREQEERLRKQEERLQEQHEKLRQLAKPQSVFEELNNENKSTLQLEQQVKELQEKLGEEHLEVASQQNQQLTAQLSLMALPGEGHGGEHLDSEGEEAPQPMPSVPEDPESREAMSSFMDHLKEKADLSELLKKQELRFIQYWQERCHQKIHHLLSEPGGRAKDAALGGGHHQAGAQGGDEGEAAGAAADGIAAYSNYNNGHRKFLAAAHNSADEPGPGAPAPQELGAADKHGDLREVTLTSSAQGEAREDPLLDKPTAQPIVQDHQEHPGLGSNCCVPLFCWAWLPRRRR
# UniProt O15117, sequence (O15117 whole entry, looked up): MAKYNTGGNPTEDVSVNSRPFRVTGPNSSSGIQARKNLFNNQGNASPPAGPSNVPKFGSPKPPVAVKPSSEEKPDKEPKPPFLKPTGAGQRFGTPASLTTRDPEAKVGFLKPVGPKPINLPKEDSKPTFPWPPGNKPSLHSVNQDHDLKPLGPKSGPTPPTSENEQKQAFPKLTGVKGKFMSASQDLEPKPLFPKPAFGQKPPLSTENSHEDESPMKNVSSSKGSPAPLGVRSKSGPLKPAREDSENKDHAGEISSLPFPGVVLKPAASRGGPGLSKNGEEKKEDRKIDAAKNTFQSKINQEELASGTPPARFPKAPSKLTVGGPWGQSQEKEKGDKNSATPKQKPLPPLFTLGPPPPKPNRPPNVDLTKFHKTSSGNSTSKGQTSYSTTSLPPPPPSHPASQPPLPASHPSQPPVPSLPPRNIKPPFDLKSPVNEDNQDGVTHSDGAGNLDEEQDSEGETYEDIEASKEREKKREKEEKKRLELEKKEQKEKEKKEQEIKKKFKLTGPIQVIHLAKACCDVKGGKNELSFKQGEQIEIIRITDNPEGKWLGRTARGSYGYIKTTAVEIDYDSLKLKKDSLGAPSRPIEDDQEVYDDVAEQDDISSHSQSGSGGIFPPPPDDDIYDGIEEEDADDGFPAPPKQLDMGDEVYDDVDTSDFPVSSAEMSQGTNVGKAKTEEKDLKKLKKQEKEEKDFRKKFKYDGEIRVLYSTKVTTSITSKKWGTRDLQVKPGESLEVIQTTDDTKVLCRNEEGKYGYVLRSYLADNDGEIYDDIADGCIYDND
# UniProt Q53T59, sequence (Q53T59 whole entry, looked up): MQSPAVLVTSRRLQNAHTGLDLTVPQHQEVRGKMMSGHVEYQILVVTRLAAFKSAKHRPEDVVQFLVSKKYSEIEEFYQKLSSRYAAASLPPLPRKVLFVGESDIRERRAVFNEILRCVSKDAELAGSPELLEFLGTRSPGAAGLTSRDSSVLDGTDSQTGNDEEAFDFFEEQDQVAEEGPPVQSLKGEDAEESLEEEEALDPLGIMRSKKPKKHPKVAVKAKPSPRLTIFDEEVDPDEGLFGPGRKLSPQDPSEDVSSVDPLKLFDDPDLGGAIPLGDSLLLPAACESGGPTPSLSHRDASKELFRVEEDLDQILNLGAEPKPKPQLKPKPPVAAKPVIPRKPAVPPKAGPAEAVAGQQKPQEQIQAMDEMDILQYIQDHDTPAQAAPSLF
# UniProt Q96SL8, sequence (Q96SL8 whole entry, looked up): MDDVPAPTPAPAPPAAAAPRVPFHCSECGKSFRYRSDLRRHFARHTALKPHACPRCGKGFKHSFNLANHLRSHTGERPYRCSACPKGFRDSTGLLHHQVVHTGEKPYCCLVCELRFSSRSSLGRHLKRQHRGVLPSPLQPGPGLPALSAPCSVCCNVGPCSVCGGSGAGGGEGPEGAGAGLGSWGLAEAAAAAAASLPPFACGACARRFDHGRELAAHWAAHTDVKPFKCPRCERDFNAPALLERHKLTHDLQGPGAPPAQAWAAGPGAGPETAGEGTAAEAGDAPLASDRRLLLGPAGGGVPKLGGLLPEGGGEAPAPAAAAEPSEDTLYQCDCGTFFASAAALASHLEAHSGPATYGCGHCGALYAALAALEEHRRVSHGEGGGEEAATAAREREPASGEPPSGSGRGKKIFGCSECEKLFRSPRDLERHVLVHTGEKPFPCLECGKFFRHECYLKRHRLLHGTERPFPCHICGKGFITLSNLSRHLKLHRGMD
# UniProt O94925, sequence (O94925 whole entry, looked up): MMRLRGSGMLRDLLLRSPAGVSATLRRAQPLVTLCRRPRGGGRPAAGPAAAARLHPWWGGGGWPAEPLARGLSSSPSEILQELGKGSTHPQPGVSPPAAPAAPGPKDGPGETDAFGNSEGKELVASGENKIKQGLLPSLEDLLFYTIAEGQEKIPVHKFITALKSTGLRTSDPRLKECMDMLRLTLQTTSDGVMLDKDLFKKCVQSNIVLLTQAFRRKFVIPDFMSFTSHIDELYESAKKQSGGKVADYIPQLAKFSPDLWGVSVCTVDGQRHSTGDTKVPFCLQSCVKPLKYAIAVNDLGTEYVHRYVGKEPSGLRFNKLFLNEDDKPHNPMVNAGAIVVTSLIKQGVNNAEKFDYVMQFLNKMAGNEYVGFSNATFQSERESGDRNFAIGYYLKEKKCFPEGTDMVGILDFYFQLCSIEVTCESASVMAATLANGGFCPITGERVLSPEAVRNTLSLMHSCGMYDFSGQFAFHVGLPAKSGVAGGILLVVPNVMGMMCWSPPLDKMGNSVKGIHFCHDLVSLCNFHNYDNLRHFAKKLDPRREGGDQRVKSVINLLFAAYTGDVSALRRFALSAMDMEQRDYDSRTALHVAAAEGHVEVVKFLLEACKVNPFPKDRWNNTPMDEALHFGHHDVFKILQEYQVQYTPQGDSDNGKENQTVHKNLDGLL
# UniProt O14893, sequence (O14893 whole entry, looked up): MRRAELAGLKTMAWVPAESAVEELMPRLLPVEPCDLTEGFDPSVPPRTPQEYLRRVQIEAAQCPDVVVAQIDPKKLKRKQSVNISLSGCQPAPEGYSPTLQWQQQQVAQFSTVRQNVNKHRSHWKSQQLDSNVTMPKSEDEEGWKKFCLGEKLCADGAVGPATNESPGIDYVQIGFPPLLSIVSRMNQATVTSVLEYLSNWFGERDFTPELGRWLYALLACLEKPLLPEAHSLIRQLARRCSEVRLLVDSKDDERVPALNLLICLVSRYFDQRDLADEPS
# UniProt Q9Y324, sequence (Q9Y324 whole entry, looked up): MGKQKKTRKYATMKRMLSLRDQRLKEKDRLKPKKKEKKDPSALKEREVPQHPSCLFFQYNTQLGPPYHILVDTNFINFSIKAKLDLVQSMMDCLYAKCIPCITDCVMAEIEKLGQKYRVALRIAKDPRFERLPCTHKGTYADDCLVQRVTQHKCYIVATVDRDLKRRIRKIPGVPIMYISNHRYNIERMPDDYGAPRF
# UniProt Q969S8, sequence (Q969S8 whole entry, looked up): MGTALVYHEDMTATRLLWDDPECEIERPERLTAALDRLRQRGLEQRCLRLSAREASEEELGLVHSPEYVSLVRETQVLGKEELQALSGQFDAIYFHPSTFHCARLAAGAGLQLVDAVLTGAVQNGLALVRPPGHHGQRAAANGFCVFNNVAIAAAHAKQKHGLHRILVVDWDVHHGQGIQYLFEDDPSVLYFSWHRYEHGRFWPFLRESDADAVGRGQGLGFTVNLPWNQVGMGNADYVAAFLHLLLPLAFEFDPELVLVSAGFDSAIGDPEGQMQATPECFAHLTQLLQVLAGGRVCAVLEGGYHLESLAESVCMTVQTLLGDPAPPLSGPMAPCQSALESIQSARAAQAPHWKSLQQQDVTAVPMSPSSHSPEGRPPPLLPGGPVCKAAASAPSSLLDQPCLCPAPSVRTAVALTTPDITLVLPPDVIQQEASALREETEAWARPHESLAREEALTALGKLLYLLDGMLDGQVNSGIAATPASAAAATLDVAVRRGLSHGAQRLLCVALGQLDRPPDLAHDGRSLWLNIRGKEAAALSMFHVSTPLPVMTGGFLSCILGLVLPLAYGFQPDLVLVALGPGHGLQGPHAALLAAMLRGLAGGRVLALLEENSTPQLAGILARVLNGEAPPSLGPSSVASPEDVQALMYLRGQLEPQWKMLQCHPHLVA
# UniProt O60725, sequence (O60725 whole entry, looked up): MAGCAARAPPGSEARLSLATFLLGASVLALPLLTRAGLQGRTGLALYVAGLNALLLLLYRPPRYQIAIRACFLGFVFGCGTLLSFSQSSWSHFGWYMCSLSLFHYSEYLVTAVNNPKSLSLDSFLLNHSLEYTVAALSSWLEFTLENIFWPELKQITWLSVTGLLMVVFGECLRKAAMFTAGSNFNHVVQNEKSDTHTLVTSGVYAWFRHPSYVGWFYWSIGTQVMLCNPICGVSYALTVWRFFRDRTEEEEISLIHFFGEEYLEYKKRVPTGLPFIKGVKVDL
row,Target,log2 fold change
1,HP1BP3 (UniProt Q5SSJ5),-0.041
2,GLS isoform 3 (UniProt O94925),-0.045
3,FHOD1 (UniProt Q9Y613),0.442
4,FAT2 (UniProt Q9NYQ8),-0.007
5,FBXO9 (UniProt Q9UK97),0.055
6,GSTT1 (UniProt P30711),0.028
7,GOLGA8R (UniProt I6L899),0.189
8,HDAC7 isoform 5 (UniProt Q8WUI4),-0.033
9,GEMIN2 (UniProt O14893),0.136
10,GNL3 (UniProt Q9BVP2),-0.052
11,GTF2A1 (UniProt P52655),-0.021
12,GPNMB (UniProt Q14956),0.007
13,HSPA8 (UniProt E9PN89),0.101
14,GPS2 (UniProt Q13227),0.02
15,"HBZ, A0A494C057",-0.058
16,FCF1 (UniProt Q9Y324),0.187
17,FMR1 (UniProt Q06787),0.19
18,FYB1 isoform 3 (UniProt O15117),0.028
19,GBE1 (UniProt Q04446),-0.132
20,ICMT (UniProt O60725),0.037
21,HNRNPUL1 (UniProt M0R247),0.09
22,HNRNPK isoform 3 (UniProt P61978),0.032
23,FIZ1 (UniProt Q96SL8),-0.012
24,HDAC10 (UniProt Q969S8),0.024
25,HS1BP3 (UniProt Q53T59),-0.038

# Compound: CNc1nc(-c2ccc3c(N)n[nH]c3c2)cc(N2C[C@@H](C(=O)NC3CCCCC3)CC[C@H]2C)n1
# Experiment: as above
# How it was run: as §1
row,Target,log2 fold change
1,HP1BP3 (UniProt Q5SSJ5),-0.001
2,GLS isoform 3 (UniProt O94925),-0.063
3,FHOD1 (UniProt Q9Y613),0.101
4,GPD1 (UniProt P21695),0.05
5,GSE1 (UniProt Q14687),-0.014
6,FAT2 (UniProt Q9NYQ8),0.021
7,FBXO9 (UniProt Q9UK97),-0.014
8,GSTT1 (UniProt P30711),0
9,GOLGA8R (UniProt I6L899),0.246
10,HDAC7 isoform 5 (UniProt Q8WUI4),0
11,GEMIN2 (UniProt O14893),0.013
12,GNL3 (UniProt Q9BVP2),0.044
13,GTF2A1 (UniProt P52655),-0.003
14,IGF2 isoform 3 (UniProt P01344),-0.105
15,FCF1 (UniProt Q9Y324),0.2
16,FYB1 isoform 3 (UniProt O15117),-0.076
17,GBE1 (UniProt Q04446),0.076
18,ICMT (UniProt O60725),0.235
19,HNRNPUL1 (UniProt M0R247),-0.431
20,GOPC (UniProt Q9HD26),0.164
21,HNRNPK isoform 3 (UniProt P61978),-0.035
22,FIZ1 (UniProt Q96SL8),-0.095
23,HDAC10 (UniProt Q969S8),-0.02
24,FAT1 (UniProt Q14517),-0.094
25,HS1BP3 (UniProt Q53T59),0.371 (active)

# Compound: COC(=O)N[C@@H](C)CNc1nccc(-c2cn(C(C)C)nc2-c2cc(Cl)cc(NS(C)(=O)=O)c2F)n1 [encorafenib]
# Experiment: as above
# How it was run: as §1
row,Target,log2 fold change
1,HP1BP3 (UniProt Q5SSJ5),0.075
2,GLS isoform 3 (UniProt O94925),0.039
3,FHOD1 (UniProt Q9Y613),0.187
4,FAT2 (UniProt Q9NYQ8),0.094
5,FBXO9 (UniProt Q9UK97),0.152
6,GSTT1 (UniProt P30711),0.023
7,GOLGA8R (UniProt I6L899),-0.098
8,HDAC7 isoform 5 (UniProt Q8WUI4),-0.016
9,GEMIN2 (UniProt O14893),0.151
10,GNL3 (UniProt Q9BVP2),-0.065
11,GTF2A1 (UniProt P52655),-0.056
12,GPNMB (UniProt Q14956),-0.25
13,HSPA8 (UniProt E9PN89),0.023
14,GPS2 (UniProt Q13227),0.041
15,"HBZ, A0A494C057",-0.094
16,FCF1 (UniProt Q9Y324),0.121
17,FMR1 (UniProt Q06787),0.04
18,FYB1 isoform 3 (UniProt O15117),0.074
19,GBE1 (UniProt Q04446),0.062
20,ICMT (UniProt O60725),-0.144
21,HNRNPUL1 (UniProt M0R247),-0.086
22,HNRNPK isoform 3 (UniProt P61978),-0.041
23,FIZ1 (UniProt Q96SL8),0.069
24,HDAC10 (UniProt Q969S8),0.024
25,HS1BP3 (UniProt Q53T59),0.037
